The record followed here is PubChem BioAssay.

Activity calls are given as the source filed them. Unless noted, the rule behind the calls is not given here.

Experiment [1] has as its system Wnt5a (protein binding on small-molecule microarray). The experiment in a line: Wnt5a binders on small-molecule microarray, primary screen, biophysical, 635/667 nm fluorescence (AID 1142).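 Note: fluorescence read at 667 nm with signal to noise per printed feature.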 The note with it: 635 nm fluorescence, higher = more signal.
Experiment [2] in a line: cell viability in Huh7 cells, primary screen, cytotoxicity control for HCV replication inhibitor project, CellTiter-Glo luminescence, basal, 48 h (AID 1143).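 Note: Huh7 hepatoma cells carrying a hepatitis C replication reporter with no stimulus; test concentration not given here.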 The following applies: Huh7 HCV replicon, higher = more signal, called active from +8 up or from −8 down. On the technique in general: Cellular ATP, detected with luciferase, serves as a proxy for viable cell number.
Experiment [3] can be described thus: P. aeruginosa biofilm formation inhibitors, primary screen, PAO1 strain, BacTiter-Glo luminescence, LB-PBS (AID 1144). The following applies: 12 h, higher = more signal.
Experiment [4] in a line: CREB reporter modulators without forskolin, primary screen, cell-based, PC12, CRE-LacZ reporter, unstimulated (AID 1145). The note with it: no forskolin, luminescence, 4.5 h, higher = more signal, called active from +8 up or from −8 down.
Experiment [5] is described as follows: CREB reporter modulators under forskolin, primary screen, cell-based, PC12, CRE-LacZ reporter, forskolin-stimulated (AID 1146).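 Note: PC12 cells with 6xCRE LacZ reporter stimulated by forskolin 10 µM; beta-galactosidase reporter signal reflecting CREB driven transcription.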 The following applies: luminescence, 4.5 h, higher = more signal, called active from +8 up or from −8 down.
The target of experiment [6] is Streptavidin (Streptomyces avidinii) (UniProt P22629). The experiment in a line: streptavidin binders on small-molecule microarray, primary screen, artefact control for SMM compound annotation, biophysical, 635/667 nm fluorescence (AID 1147).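 Note: signal reflects streptavidin binding to arrayed compounds as a control protein.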 The following applies: streptavidin binding, higher = more signal.
Streptavidin (Streptomyces avidinii), sequence (P22629 whole entry, looked up): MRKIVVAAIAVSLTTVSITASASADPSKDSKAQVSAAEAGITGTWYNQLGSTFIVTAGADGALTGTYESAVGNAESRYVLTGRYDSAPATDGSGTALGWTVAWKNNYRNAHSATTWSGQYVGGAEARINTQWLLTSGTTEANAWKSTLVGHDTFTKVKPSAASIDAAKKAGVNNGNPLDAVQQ
The nature of experiment [7]: small-molecule binders of probe aInhba, primary screen, biochemical, small-molecule microarray, 635/667 nm fluorescence (AID 1148).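 Note: score merges 667nm spot fluorescence with signal-to-noise for antibody binding to printed compounds.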 The following applies: higher = more signal.
Experiment [8] concerns the target Torsin-1A (Homo sapiens) (UniProt O14656). As to the kind of experiment: torsin A binders from cell lysate, primary screen, small-molecule microarray, wild-type, 635/667 nm (AID 1149). The note with it: COS7 hTOR1A-WT lysate, 635 nm fluorescence, higher = more signal.
For experiment [9] the target is unchanged. As to the kind of experiment: small-molecule binders of mutant TOR1A in lysate, primary screen, cell lysate, small-molecule microarray, COS7 lysate, 635/667 nm fluorescence (AID 1150).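 Note: score pools 667 nm emission and signal to noise measuring lysate protein binding.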 The following applies: COS7 hTOR1A mutant lysate, 635 nm fluorescence, higher = more signal.
For experiment [10], the system named is Sonic hedgehog protein (Shh). The experiment in a line: small-molecule binders of Shh protein, primary screen, biochemical, small-molecule microarray, 635/667 nm fluorescence (AID 1151).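 Note: Shh protein binding to compounds spotted on small-molecule microarray slides; score combines spot fluorescence intensity with signal-to-noise across triplicate slides.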 The note with it: small-molecule microarray binding, 635 nm fluorescence; higher = more signal.
The nature of experiment [11]: E. coli DRC41 culture turbidity changes, primary screen, E. coli filamentation inducer project, strain DRC41, OD650, 48 h (AID 1152).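 Note: E. coli MC1000 strain DRC41 lacking acrAB efflux pump and sulA.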 The note with it: E. coli DRC41 (acrAB sulA), higher = more signal, called active from +8 up or from −8 down.
A short description of experiment [12]: small-molecule binders of probe aLefty1, primary screen, biochemical, small-molecule microarray, 635/667 nm fluorescence (AID 1153).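 Note: score merges spot fluorescence with signal-to-noise ratio from the scanned slide images.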 The note with it: higher = more signal.
Experiment [13] is described as follows: PSAC antagonists in infected red cells, primary screen, cell-based, P. falciparum Indochina, OD700, 1 h (AID 1154). The note with it: P. falciparum Indochina infected RBC osmotic lysis, higher = more signal, called active from +8 up or from −8 down.
A short description of experiment [14]: PSAC antagonists in infected red cells, primary screen, cell-based, P. falciparum Indochina, OD700, 2 h (AID 1155).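 Note: lysis reports solute entry through the parasite surface anion channel PSAC; channel blockers reduce lysis of infected cells.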 The following applies: P. falciparum Indochina infected erythrocytes, osmotic lysis OD700; higher = more signal, called active from +8 up or from −8 down.
Experiment [15] can be described thus: osmotic lysis modulators in infected erythrocytes, primary screen, PSAC antagonist project, cell-based, P. falciparum Indochina, OD700, 3 h (AID 1156). The note with it: higher = more signal, called active from +8 up or from −8 down.
Experiment [16] in a line: PSAC antagonists in infected red cells, primary screen, cell-based, P. falciparum Indochina, OD700, 18 h (AID 1157). The note with it: P. falciparum Indochina infected erythrocytes, osmotic lysis OD700, 18 h; higher = more signal, called active from +8 up or from −8 down.
Experiment [17] in a line: modulators of S6 phosphorylation in cells, primary screen, cell-based, A549, cytoblot, luminescence, serum-stimulated (AID 1158).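 Note: serum-stimulated A549 lung adenocarcinoma cells; signal is phosphorylated S6 detected by cytoblot immunostaining with HRP secondary.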 The note with it: A549 phospho-S6 cytoblot, 5 h, higher = more signal.
Experiment [18] has as its target NADPH oxidase 2 (Homo sapiens) (UniProt P04839). The experiment in a line: NOX2-dependent H2O2 signal modulators, primary screen, NOX inhibitor project, cell-based, HEK293-NOX2, PMA-stimulated, Amplex Red fluorescence (AID 1159). Note: test concentration not given here. The note with it: 45 min, higher = more signal, called active from +8 up or from −8 down.
The target of experiment [19] is NADPH oxidase 4 (Homo sapiens) (UniProt Q9NPH5). The experiment in a line: NOX4-dependent H2O2 signal modulators, primary screen, NOX inhibitor project, cell-based, HEK293-NOX4, tetracycline-induced, Amplex Red fluorescence (AID 1160). The following applies: 45 min, higher = more signal, called active from +8 up or from −8 down.
NADPH oxidase 4 (Homo sapiens), sequence (Q9NPH5 whole entry, looked up): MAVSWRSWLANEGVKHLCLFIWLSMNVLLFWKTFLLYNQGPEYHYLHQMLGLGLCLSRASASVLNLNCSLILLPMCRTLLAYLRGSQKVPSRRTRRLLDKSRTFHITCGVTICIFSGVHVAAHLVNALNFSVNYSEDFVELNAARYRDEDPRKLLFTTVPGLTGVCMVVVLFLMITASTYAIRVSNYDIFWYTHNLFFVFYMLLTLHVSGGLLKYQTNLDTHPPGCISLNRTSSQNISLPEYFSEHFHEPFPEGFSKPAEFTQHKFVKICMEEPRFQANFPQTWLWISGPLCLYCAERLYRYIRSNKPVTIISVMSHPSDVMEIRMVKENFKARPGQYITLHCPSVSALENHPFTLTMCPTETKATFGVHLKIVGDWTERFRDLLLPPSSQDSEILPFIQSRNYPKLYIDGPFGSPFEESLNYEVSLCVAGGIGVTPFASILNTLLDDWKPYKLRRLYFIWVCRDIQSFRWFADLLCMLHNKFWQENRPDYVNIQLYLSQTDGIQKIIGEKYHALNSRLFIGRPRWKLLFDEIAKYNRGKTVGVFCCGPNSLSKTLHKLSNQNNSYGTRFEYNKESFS
For experiment [20], the target named is NADPH oxidase 5 (Homo sapiens) (UniProt Q96PH1). The experiment in a line: NOX5-dependent H2O2 signal modulators, primary screen, NOX inhibitor project, cell-based, HEK293-NOX5, Amplex Red fluorescence (AID 1161). The following applies: HEK293-NOX5, ionomycin, 45 min, higher = more signal.
NADPH oxidase 5 (Homo sapiens), sequence (Q96PH1 whole entry, looked up): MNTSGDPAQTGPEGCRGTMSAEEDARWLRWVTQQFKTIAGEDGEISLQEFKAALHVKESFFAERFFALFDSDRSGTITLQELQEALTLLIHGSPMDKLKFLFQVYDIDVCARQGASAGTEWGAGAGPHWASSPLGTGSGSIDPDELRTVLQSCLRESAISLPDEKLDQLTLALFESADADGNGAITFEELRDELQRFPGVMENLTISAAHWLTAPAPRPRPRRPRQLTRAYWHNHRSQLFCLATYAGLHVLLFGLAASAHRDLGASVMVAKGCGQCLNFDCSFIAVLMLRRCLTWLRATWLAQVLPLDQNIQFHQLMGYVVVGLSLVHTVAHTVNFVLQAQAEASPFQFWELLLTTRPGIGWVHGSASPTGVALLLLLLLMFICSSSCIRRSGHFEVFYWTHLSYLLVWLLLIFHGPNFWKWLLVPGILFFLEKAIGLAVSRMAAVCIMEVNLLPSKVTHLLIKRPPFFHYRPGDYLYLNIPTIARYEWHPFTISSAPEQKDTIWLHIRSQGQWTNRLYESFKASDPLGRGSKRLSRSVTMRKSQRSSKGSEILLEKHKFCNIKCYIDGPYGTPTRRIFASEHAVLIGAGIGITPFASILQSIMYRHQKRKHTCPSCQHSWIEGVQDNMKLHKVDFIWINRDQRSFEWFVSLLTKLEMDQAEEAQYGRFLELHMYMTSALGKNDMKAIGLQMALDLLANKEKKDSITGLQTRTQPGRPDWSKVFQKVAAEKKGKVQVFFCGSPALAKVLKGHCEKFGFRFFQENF

NADPH oxidase 2 (Homo sapiens), sequence (P04839 whole entry, looked up): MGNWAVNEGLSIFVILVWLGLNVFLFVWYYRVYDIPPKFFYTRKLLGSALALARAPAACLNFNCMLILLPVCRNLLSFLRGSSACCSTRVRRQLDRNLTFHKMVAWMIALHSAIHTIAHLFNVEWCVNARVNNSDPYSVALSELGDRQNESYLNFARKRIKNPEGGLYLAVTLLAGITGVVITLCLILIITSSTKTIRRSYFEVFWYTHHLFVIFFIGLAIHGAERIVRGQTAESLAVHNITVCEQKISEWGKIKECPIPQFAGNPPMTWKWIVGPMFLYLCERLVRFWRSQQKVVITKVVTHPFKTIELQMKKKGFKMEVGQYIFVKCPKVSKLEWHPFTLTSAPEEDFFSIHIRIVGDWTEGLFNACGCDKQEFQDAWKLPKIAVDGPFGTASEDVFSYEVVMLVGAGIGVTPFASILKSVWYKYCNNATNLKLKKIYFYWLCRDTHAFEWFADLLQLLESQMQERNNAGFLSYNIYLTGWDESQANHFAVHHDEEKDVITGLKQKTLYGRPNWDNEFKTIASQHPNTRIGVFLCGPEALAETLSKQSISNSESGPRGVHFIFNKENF
Torsin-1A (Homo sapiens), sequence (O14656 whole entry, looked up): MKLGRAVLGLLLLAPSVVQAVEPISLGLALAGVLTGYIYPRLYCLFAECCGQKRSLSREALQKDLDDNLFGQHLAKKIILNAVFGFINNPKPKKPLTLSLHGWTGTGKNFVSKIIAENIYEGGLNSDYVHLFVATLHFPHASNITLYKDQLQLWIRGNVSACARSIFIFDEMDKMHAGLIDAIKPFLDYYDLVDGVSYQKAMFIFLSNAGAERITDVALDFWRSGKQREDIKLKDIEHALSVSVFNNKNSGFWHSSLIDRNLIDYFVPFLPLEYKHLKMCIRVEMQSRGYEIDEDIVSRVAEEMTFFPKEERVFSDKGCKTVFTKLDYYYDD

As to `COc1ccc(C(O)C2C=CC3C(=O)N(c4ccccc4)C(=O)C3N2Nc2ccccc2F)c2ccccc12` (stereo not given), the composite z-score in [1] amounted to 0.936; in experiment [6] it was 2.38; in experiment [7], 1.11; with Torsin-1A (Homo sapiens) [8], 0.163; with Torsin-1A (Homo sapiens) [9] it was 0.273; in experiment [10], 0.824. The compound further came in with a composite z-score in experiment [12] of 1.16. Besides, the z-score in experiment [2] was -0.225 (inactive); in [3], -1.21 (inactive); in experiment [4], 0.629 (inactive); in experiment [5], -0.813 (inactive); in experiment [11], -0.462 (inactive); in [13], 3.82 (inactive). For the same compound, the z-score in experiment [14] was 1.71 (inactive); in experiment [15], 0.419 (inactive); in experiment [16] it was 1.05 (inactive); in experiment [17], -0.593; in [18], -0.232 (inactive); in [19], -1.7 (inactive). Further, the z-score in experiment [20] was -2.13.

With `C=CC[C@H](OC(=O)Nc1ccc(SC)cc1)c1ccc(O)c(F)c1`, the composite z-score was -0.171 in experiment [1]; -0.588 in [6]; -0.285 in [7]; -0.135 with Torsin-1A (Homo sapiens) [8]; -0.151 in the experiment with Torsin-1A (Homo sapiens) [9]; 0.988 in [10]. Also, in experiment [12], the composite z-score worked out at 0.0226. Further, the z-score in [2] is -0.489 (inactive); in experiment [3], -0.459 (inactive); in [4], 0.31 (inactive); in experiment [5], 5.56 (inactive); in experiment [11], -0.705 (inactive); in experiment [13] it was 23.6 (active). In addition, the z-score in [14] is 4.93 (inactive); in experiment [15] it was 1.45 (inactive); in experiment [16], 0.966 (inactive); in experiment [17] it was 0.49; in experiment [18], -5.66 (inactive); in experiment [19], -2.66 (inactive). For the same compound, the z-score in experiment [20] was -3.08.

As for `CC(C)(C)OC(=O)CC[C@]1(C(N)=O)N=C(c2ccc(OCCCO)cc2)O[C@H]1c1ccccc1N=[N+]=[N-]`, the composite z-score was 0.641 in experiment [1]; 1.49 in [6]; 0.0966 in experiment [7]; 0.448 in the experiment with Torsin-1A (Homo sapiens) [8]; 0.424 in the experiment with Torsin-1A (Homo sapiens) [9]; -0.74 in [10]. This compound came in with a composite z-score in experiment [12] of 0.267. The z-score was -0.284 (inactive) in experiment [2]; 0.303 (inactive) in experiment [3]; 1.05 (inactive) in experiment [4]; -0.677 (inactive) in experiment [5]; 0.831 (inactive) in [11]; 30.5 (active) in experiment [13]. Moreover, the z-score in experiment [14] is 32.4 (active); in experiment [15], 0.697 (inactive); in experiment [16], 2.48 (inactive); in [17], -0.3; in experiment [18], -0.285 (inactive); in experiment [19] it was 0.324 (inactive). For the same compound, in [20], the z-score was -1.19.

Turning to `CCOC(=O)C1=C[C@@H](C(C)(C)C)N(S(=O)(=O)c2ccc(C)cc2)[C@H]1c1ccc(OC)cc1`, the composite z-score in [1] is 0.474; in [6] it was 1.36; in experiment [7] it was 0.0541; with Torsin-1A (Homo sapiens) [8], 0.795; with Torsin-1A (Homo sapiens) [9] it was -0.198; in [10], 0.523. Further, in [12], the composite z-score stood at 0.235. Besides, the z-score in [2] is -4.94 (inactive); in [3], -0.0448 (inactive); in [4], 0.238 (inactive); in experiment [5], 0.334 (inactive); in [11] it was -0.0371 (inactive); in [13], 1.44 (inactive). Besides, the z-score in experiment [14] is 1.11 (inactive); in experiment [15], 0.457 (inactive); in experiment [16], 0.71 (inactive); in experiment [17], -0.454; in experiment [18], -1.67 (inactive); in experiment [19] it was 0.244 (inactive). Further, the z-score in experiment [20] turned out to be 1.65.
